KCNQ2 enhance: enhances the rat KCNQ2 potassium channel; CHO-K1 KCNQ2, FluxOR thallium flux fluorescence; active compounds read high; B-score at 10 µM; 0.54% of 310,000 active; AID 2239;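 active means fluorescence ratio B-score at least 3 SD of library B-scores, with initial fluorescence B-score within 3 of them, cut at about 5.3 in these data; same plate scores as AID 2156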;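 further: B-score of peak minus minimum over baseline fluorescence ratio after K+ and Tl+ stimulus; positive B-score means potentiation of KCNQ2 with more thallium influx and brighter signal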
Target sequence (O88943 whole entry, looked up): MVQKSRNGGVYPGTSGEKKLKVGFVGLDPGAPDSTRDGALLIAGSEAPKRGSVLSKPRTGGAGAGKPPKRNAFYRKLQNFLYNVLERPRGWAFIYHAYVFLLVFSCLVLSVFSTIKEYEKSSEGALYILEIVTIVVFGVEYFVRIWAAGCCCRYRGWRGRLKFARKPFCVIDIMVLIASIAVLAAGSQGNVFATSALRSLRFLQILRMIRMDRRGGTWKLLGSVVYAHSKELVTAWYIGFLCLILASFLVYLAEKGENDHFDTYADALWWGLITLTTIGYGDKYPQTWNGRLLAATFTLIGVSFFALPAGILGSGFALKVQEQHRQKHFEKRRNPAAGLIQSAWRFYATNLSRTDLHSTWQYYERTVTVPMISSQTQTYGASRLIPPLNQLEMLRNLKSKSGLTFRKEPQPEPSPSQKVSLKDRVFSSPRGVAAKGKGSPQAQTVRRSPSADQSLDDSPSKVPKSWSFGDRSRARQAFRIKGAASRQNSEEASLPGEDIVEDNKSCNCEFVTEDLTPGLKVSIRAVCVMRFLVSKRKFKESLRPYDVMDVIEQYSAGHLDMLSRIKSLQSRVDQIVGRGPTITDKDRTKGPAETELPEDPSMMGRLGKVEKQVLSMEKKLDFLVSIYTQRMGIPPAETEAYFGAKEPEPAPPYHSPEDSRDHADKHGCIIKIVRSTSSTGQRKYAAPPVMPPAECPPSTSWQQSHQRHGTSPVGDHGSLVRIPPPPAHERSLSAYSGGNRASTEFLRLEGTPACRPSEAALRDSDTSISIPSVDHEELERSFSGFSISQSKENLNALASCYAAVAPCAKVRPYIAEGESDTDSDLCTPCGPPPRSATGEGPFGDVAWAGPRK
KCNQ2 block: KCNQ2 (rat) channel inhibition; O88943; CHO-K1 KCNQ2, FluxOR thallium flux, 20 min; active compounds read low; B-score at 10 µM; 1.1% of 310,000 active; AID 2156;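 active means fluorescence ratio B-score at most minus 3 library SDs, with starting brightness B-score within 2 library SDs, cut at about -5.5 in these data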
* hit, by the source's call; i = inactive; . = no result shown. Rows were chosen to be rich in hits. Some 1.6% of all compounds tested hit in one or more screens of this group.

SMILES	KCNQ2 enhance	KCNQ2 block
COc1ccc(C)cc1NCc1cccc(OC)c1OC	.	i
Cc1ccc(S(=O)(=O)N(CC(=O)Nc2ccccc2-c2ccccc2)c2ccc(C)cc2C)cc1	-6	-6*
Cc1ccc(NC(=O)CN(c2ccc(Cl)cc2)S(=O)(=O)c2cc([N+](=O)[O-])ccc2Cl)c(C)c1	-7.9	-7.9*
Cc1ccccc1C1NC(=O)Cc2ccccc21 (centres undefined)	0.31	i
COc1ccccc1NC(=O)COc1ccc2ccccc2c1	.	i
COc1ccc(N2CC(C(=O)N[C@@H](C)C(=O)NCCc3ccccc3)CC2=O)cc1 (some centres undefined)	1.3	i
O=C(Nc1ccc(F)cc1)C(NC1CCCCC1)c1ccccc1 (centres undefined)	-6	-6*
CC(C)CNC(=O)c1cccc2c1-c1ccccc1C2=O	.	i
CCOc1ccc(CCNC(=O)C(O)c2ccccc2)cc1 (centres undefined)	0.18	i
C=CCSc1nnc(CC(OC)OC)n1-c1ccccc1	0.85	i
CN(C)S(=O)(=O)c1ccc(Cl)c(NC(=O)CN2CCCC2)c1	.	i
CC(=O)Nc1ccc(NC(=O)CC23CC4CC(CC(C4)C2)C3)cc1	2.2	i
Cc1ccc(C(=O)O/N=C(\N)c2ccc(Br)cc2)cc1C	0.55	i
Cc1ccc2c(c1)N(C(=O)CCC(=O)N1CCN(c3cccc(C)c3C)CC1)CCO2	-5.7	-5.7*
CC(=O)c1c(N2CCCC2)[nH]c(-c2ccccc2)nc1=S	1.9	i
CC(NC(=O)c1ccc(Br)cc1)C(=O)NC1=NCCS1 (centres undefined)	7.4*	i
COc1cc(/C=C2/C(=O)NN(c3ccc(C)c(Cl)c3)C2=O)cc([N+](=O)[O-])c1O	.	i
CN(CC(=O)Nc1cccc(F)c1)C(=O)c1cc(S(=O)(=O)N(C)C)ccc1N1CCCC1	0.44	i
CCc1nnc2c(N(C)S(=O)(=O)c3ccc(C)cc3)nc3ccccc3n12	1.4	i
CN1CCN(C2=C(Cl)C(=O)N(C3CCCCC3)C2=O)CC1	.	i
C=CCN1C(=S)CC(c2ccccc2)=Nc2ccccc21	-6.7	-6.7*
CCc1nc(SCC(=O)N2CCN(c3ccccc3)CC2)c2oc3ccccc3c2n1	.	i
COc1ccc(Nc2nc3ccccc3nc2-n2nc(C)cc2C)cc1	.	i
COc1ccc(S(=O)(=O)N2c3cc(C)ccc3OCC2C(C)(C)C)cc1 (centres undefined)	-5.5	-5.5*
CCCCn1c2c(c(=N)c3ccccc31)CCC2	.	i
SMILES	KCNQ2 enhance	KCNQ2 block
O=C(/C=C/c1ccc([N+](=O)[O-])cc1)c1cccs1	.	i
Cc1ccc(S(=O)(=O)N2CCCC2C(=O)NCc2ccccc2Cl)cc1 (centres undefined)	-6.6	-6.6*
Cc1ccc(Cn2c(C3CCCN3c3nc(C)cs3)nc3cc(C(F)(F)F)ccc32)cc1 (centres undefined)	0.88	i
Cn1cccc1Cc1nnc(SCC(=O)NCc2ccco2)n1-c1ccc(F)cc1	0.07	i
CC1=NNC(=O)C1CCC(=O)N/N=C/C=C/c1ccccc1 (centres undefined)	0.85	i
Cc1cc(C)n(-c2nc3ccccc3nc2N2CCN(S(=O)(=O)c3ccc4ccccc4c3)CC2)n1	-5.9	-5.9*
COc1cc(OC)cc(C(=O)N[C@H](C(=O)OCc2cc(=O)oc3cc(C)ccc23)C(C)C)c1	-7.7	-7.7*
COc1ccccc1CN1C(=O)CN(C2CCCCCC2)C(=O)C1c1ccc(F)cc1 (centres undefined)	-6.1	-6.1*
O=C(C1=C[C@@H](C2CCCCC2)C[C@@H](OCc2ccc(CO)cc2)O1)N1CCN(Cc2ccccc2)CC1	-6.5	-6.5*
CC(OC(=O)CCC(=O)N1CCN(S(=O)(=O)c2ccc3ccccc3c2)CC1)C(=O)NC(N)=O (centres undefined)	.	i
COc1ccc(CCN(C(=O)c2cccc(F)c2)C2CC(=O)N(c3ccc(OC)cc3)C2=O)cc1 (centres undefined)	.	i
CCc1ccc2oc(=O)cc(CN3CCCCC3)c2c1	.	i
O=C(Nc1nc2ccc(F)cc2s1)C1=COCCO1	.	i
CC(Oc1ccccc1F)C(=O)NC1CCS(=O)(=O)C1 (centres undefined)	.	i
O=C(c1ccccc1)N(Cc1ccccc1)Cc1ccccc1	-6.3	-6.3*
O=C(NC(NCc1cccnc1)C(Cl)(Cl)Cl)c1cccc2ccccc12 (centres undefined)	-6.3	-6.3*
Cc1cc(N2CCCCC2)nc(SCC(=O)c2ccccc2)n1	.	i
Cc1cnc(NC(=O)c2cccs2)s1	0.05	i
Cc1ccc(N(CC(=O)Nc2ccccc2-c2ccccc2)S(=O)(=O)c2ccccc2)cc1	-6.2	-6.2*
CCCCN(C(=O)COC(=O)COc1c(C)cc(C)cc1C)c1c(N)n(CCC)c(=O)[nH]c1=O	1.4	i
O=C(Nc1ccccc1N1CCCCC1)C1CCN(S(=O)(=O)c2cccc(C(F)(F)F)c2)CC1	-6.9	-6.9*
CS(=O)(=O)c1ccc(C(=O)N(CCc2ccccc2)Cc2ccccc2)cc1	.	i
CCc1cc(SC#N)cc(C)c1NC(=O)CCl	11*	i
NC(=O)CN(c1ccc([N+](=O)[O-])cc1)S(=O)(=O)c1ccccc1	0.23	i
O=C1CC(C(=O)Nc2cc(Cl)ccc2Cl)n2ncnc2N1 (centres undefined)	.	i
SMILES	KCNQ2 enhance	KCNQ2 block
Cc1cc(C)n(-c2nc3ccccc3c(=O)n2OCC(=O)Nc2c(C)cccc2C)n1	-6	-6*
NNC(=O)c1cc2sccc2s1	.	i
Cn1c(CNc2nc3ccccc3n2C)nc2ccccc21	.	i
Cc1ccsc1C(=O)N(CC(C)C)c1c(N)n(Cc2ccccc2)c(=O)[nH]c1=O	1	i
CCN(Cc1ccccc1)S(=O)(=O)c1c(C)[nH]c(C)c1C(=O)N1CCCCC1	0.51	i
COc1cc(CNCCc2ccccc2F)ccc1OCc1ccc(Cl)nc1	0.04	i
CC(C)C(=O)N1CCN(c2ccccc2NC(=O)c2cccc(Cl)c2)CC1	-6.6	-6.6*
CSc1cccc(CN2CCCC(CNC(=O)c3ccco3)C2)c1 (centres undefined)	0.97	i
Cc1cc(SC#N)cc(C)c1NC(=O)CCl	6.3*	i
O=C(CNC(=O)c1nc[nH]c1C(=O)N1CCNCC1)OCc1ccccc1	0.18	i
COC(=O)C1=CN(c2ccc(F)cc2)C=C(C(=O)OC)C1c1ccc([N+](=O)[O-])cc1	.	i
COc1cc2c(cc1OC)C(c1cc(Br)c(OC)c(OC)c1)CC(=O)N2 (centres undefined)	.	i
COCc1cc(Sc2ccc(Cl)cc2)nc(-c2ccccc2)n1	-5.9	-5.9*
O=Cc1[nH]c2ccccc2c1N(C(=O)CCl)c1ccc([N+](=O)[O-])cc1	-12	-12*
CCCCN1CC(=O)N2[C@H](c3ccc(Cl)cc3)[C@@H]3C(=O)N(CC)C(=O)[C@@H]3[C@]2(Cc2ccccc2)C1=O	.	i
CCOC(=O)C(CCCCOc1cccc(CC)c1)C(=O)OCC	-5.6	-5.6*
CN(Cc1ccccc1)C(=O)CC(c1ccccc1)c1cc(Cl)ccc1O (centres undefined)	.	i
NS(=O)(=O)c1cccc(NC(=O)COC(=O)CN2C(=O)C3CC=CCC3C2=O)c1 (centres undefined)	0.8	i
Cc1cc(OCC(=O)NCc2ccccn2)c2c(C)cc(=O)oc2c1	0.58	i
CC(C)Cc1ccccc1S(N)(=O)=O	.	i
